Assay outcomes (PubChem BioAssay)
MEX-5 binding – MEX-5 zinc finger RNA-binding disruptors – biochemical, C. elegans, fluorescence polarization, MLPCN library, primary screen; Zinc finger protein mex-5 (Caenorhabditis elegans), Q9XUB2; MEX-5/FITC-TCR2 RNA binding; hits give low values; activity score (negative = inhibition of binding), % at 10 µM; 300,000 tested, 0.38% active; AID 1832, 2009;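 active = inhibition past about -25% in most replicates, and total fluorescence under double the plate's negative control median, limit read from the data; inconclusive = replicates evenly split on the limit, or fluorescence at least double controls; inactive = too little inhibition in most replicates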;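 note: 0% = DMSO and -100% = 5 µM competing unlabeled TCR2 RNA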
Target sequence (Q9XUB2 whole entry, looked up): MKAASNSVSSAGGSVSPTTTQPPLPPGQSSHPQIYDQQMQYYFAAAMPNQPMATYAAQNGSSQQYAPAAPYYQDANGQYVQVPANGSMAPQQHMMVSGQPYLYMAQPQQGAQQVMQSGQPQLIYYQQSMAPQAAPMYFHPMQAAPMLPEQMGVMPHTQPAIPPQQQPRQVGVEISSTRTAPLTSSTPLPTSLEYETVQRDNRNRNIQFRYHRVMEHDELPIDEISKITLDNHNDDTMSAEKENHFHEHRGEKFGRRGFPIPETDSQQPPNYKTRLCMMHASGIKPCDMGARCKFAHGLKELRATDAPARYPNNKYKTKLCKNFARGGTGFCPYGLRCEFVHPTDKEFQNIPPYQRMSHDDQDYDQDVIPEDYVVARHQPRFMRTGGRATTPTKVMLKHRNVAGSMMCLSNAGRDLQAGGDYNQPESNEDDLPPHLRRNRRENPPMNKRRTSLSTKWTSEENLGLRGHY
V-ATPase pH – regulators of yeast V-ATPase proton pumping, primary screen, pHLuorin cytosolic pH fluorescence. S. cerevisiae. response, % at 10 µM. 350,000 tested, 0.37% active; in the data active = response mostly above about 7.3%, no sharp cut-off; inactive = mostly below about 5.4%; note: actives read high
VLA-4 inh – inhibition in human VLA-4 binding assay, primary screen, VLA-4 allosteric modulator project, MLPCN library, flow cytometry, VLA-4 expressing cells. Integrin alpha-4 (Homo sapiens), P13612. ligand binding flow cytometry. inhibition, % (about 7 µM as worked out from the volumes in the protocol). 330,000 tested, 0.2% active. AID 2557, 2010; in the data active = inhibition above about 50%
Granule exo inh – LAMP-1 surface exposure blockers, TALL-104 cells – cell-based, flow cytometry, MLPCN library, primary screen; TALL-104 LAMP-1 surface exposure; cells stimulated with thapsigargin and PMA; inhibition, % at 10 µM; 360,000 tested, 0.66% active; AID 651702, 2012;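 active = inhibition above about 55%, limit read from the data; inconclusive = no clear call, values can overlap the other calls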
m5-HT2A agonist – mouse Htr2a agonists via beta-arrestin recruitment, primary screen, cell-based, luminescence; 5-hydroxytryptamine receptor 2A (Mus musculus), P35363; CHO-K1 mHTR2A beta-arrestin complementation; percent of 30 µM serotonin response; activation, % at 7.6 µM; 360,000 tested, 0.66% active; AID 624169, 2012;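 active = activation above a run cutoff, the mean activation of all tested compounds plus 3 SD, cut at about 14% in these data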;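 note: 0% = plate median of compound wells and 100% = 30 µM serotonin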
JMJD2C inh – inhibitors of GASC-1 histone demethylase, primary screen, biochemical, fluorescence, DELFIA europium. GST-JMJD2C(1-420) H3K9me3 demethylation. inhibition, % at 2.35 µM. 330,000 tested, 0.069% active;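 active = more than half of a compound's replicate wells show inhibition beyond 50%, single wells judged on their own value; inconclusive = some, but no more than half, of replicates pass 50% inhibition; inactive = no replicate passes 50% inhibition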;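 note: signal counts dimethyl H3K9 product captured on neutravidin plate; 0% = median of DMSO wells and 100% = 0.3 times that DMSO median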
An asterisk follows results filed as active; i = inactive; ? = inconclusive; / = no result shown. Most compounds without a hit are left out; they make up all but 2.2% or so of the library.

SMILES	MEX-5 binding	V-ATPase pH	VLA-4 inh	Granule exo inh	m5-HT2A agonist	JMJD2C inh
N#CC1=C(N)C(C#N)(C#N)C(c2cccnc2)C2COCC=C12 (centres undefined)	-26*	-3	13	0	5	-2
CCOc1ccc(NC(=O)CS(=O)(=O)c2cn(CC)c3ccccc23)cc1	-2	6	11	-15	-5	-12
O=C(CCC(=O)N1CCN(c2ccc(Cl)c(Cl)c2)CC1)c1ccccc1	1	-1	-4	-5	13	5
C#C[C@]1(O)CC[C@H]2[C@@H]3CCC4=C(CCC(=O)C4)[C@H]3CC[C@@]21C	-1	-4	2	2	2	-9
Cc1ccc(OCCOC(=O)CN2C(=O)NC3(CCCC3)C2=O)cc1	-1	0	6	5	-1	10
Cc1nc2ccsc2c(=O)n1-c1cccc(Cl)c1	/	3	2	-8	0	-6
O=C(O)c1ccc(-c2ccc(/C=C3\NC(=O)N(Cc4ccc(Cl)cc4)C3=O)o2)cc1Cl	-32*	-4	/	0	10	-7
O=Cc1cccnc1SCc1ccccc1	0	-2	9	64*	0	-5
CCN(CC)C(=O)c1sc2nc(-c3cccs3)cc(-c3cccs3)c2c1N	-33*	0	-47	4	-2	13
CNC(=O)/C(C#N)=C/c1ccc(-c2nc3ccccc3s2)o1	-67*	0	16	-3	-3	-2
O=C(Nc1ccc(Cl)cc1)Nc1nc(-c2sccc2Br)cs1	0	6	1	1	1	9
CC1(C)Nc2cccc3cccc(c23)N1	/	2	/	63*	-5	/
Cc1cc(/C=C2\SC(=S)N(Cc3ccco3)C2=O)c(C)n1-c1cccnc1	-62*	-10	/	2	0	2
CCCCN1C(=O)/C(=C2/Sc3ccc(OC)cc3N2CC)SC1=S	-26*	2	-13	1	2	-9
Cc1oc2ccc(O)cc2c1C(=O)c1ccc(Br)cc1	-1	2	5	-2	3	0
Cc1cccc(-n2c(C)cc(C=C3C(=O)c4ccccc4C3=O)c2C)c1	-31*	2	-20	23	6	/
CCOC(=O)C1CCCN(S(=O)(=O)c2ccc3ccccc3c2)C1 (centres undefined)	0	1	-4	-19	9	-7
COc1ccccc1/C=c1\sc2nc(-c3ccco3)nn2c1=O	-7	1	9	6	2	18
Cc1ccc(OCCNCc2ccccc2)c(C)c1	3	-3	6	3	-1	5
Cc1nc(S/C(=C/c2ccc(-c3ccc(Cl)cc3)o2)C(=O)O)n[nH]1	1	-28	0	69*	1	4
COc1ccc(/C=C2/SC(=S)N(CCCC(=O)Nc3cccc(O)c3)C2=O)cc1	-2	-3	12	97*	6	-6
COc1ccc(/C=C2\N=C(c3ccccc3Cl)NC2=O)cc1	-7	2	/	6	0	-20
COC(=O)/C(=C(/F)Sc1cc(C)c(O)c(C)c1)C(F)(F)F	-1	-1	-9	-1	16*	10
CCN(CC)CCN1C(=O)/C(=C\c2ccc(Cl)c([N+](=O)[O-])c2)SC1=Nc1ccc(OC)cc1	1	3	29	93*	-7	8
CC(=O)Nc1ccc2nc(-c3cccn3C)[nH]c2c1	-1	-3	11	-6	4	-3
SMILES	MEX-5 binding	V-ATPase pH	VLA-4 inh	Granule exo inh	m5-HT2A agonist	JMJD2C inh
COc1ccccc1NC(=O)c1ccc(NC(=O)c2ccc(=O)[nH]c2)cc1	/	1	16	-10	4	-14
CCC(=O)N1CCC1(C)C(=O)Nc1ccc2scnc2c1 (centres undefined)	/	/	/	-8	-1	/
N#CC(C#N)=c1ccc2c(c1)N1C3=C(CCCC3)CC3CCCCC31N=2 (centres undefined)	-2	3	-70	64*	-6	-10
COc1ccc(N/C=C/C(=O)c2ccc3c(c2)OCO3)cc1OC	-34*	0	-2	-1	0	-5
CC(C)(C)c1ccc(S(=O)(=O)NC(=O)C2(C)CCN2C(=O)C2(c3ccc(Cl)cc3)CC2)cc1 (centres undefined)	/	/	/	6	2	/
CC(OC(=O)Cn1[nH]c(=O)c2ccccc2c1=O)C(=O)Nc1ccc(F)cc1Cl (centres undefined)	0	6	-12	-10	-3	1
Cc1ccc(S(=O)(=O)CCSc2nc(C)cc(C(F)(F)F)c2C#N)cc1	-54*	-4	-322	2	-5	-34
O=C(NNC(=O)c1csc(-c2cccnc2)n1)c1ccccc1	-26*	-3	13	0	-6	2
Cc1ccc(S(=O)(=O)N2CCC(C(=O)N3CCCC3C(=O)N[C@@H](CC(C)C)C(=O)NCC(N)=O)CC2)cc1 (some centres undefined)	0	0	2	-3	0	?
O=c1c2[nH]c3ccccc3c2ncn1CCCn1ccnc1	1	2	-10	-8	6	-4
c1coc(-c2nnc(-c3ccco3)nn2)c1	-59*	0	12	7	2	-19
O=C(NNc1nc2c(F)cccc2s1)c1cc(=O)c2ccccc2o1	-8	1	-22	1	3	1
CCC(C(=O)OCC(=O)Nc1ccc(F)cc1)c1ccccc1 (centres undefined)	/	/	-8	-2	-1	-4
O=C(NCC1CCCN1S(=O)(=O)c1cccs1)c1cccc([N+](=O)[O-])c1 (centres undefined)	0	-2	7	-1	6	i
FC(F)(F)c1cc(-c2ccccc2)nc(-n2cc(Cl)cn2)n1	-1	-1	4	-2	3	-3
COc1cc2c(cc1OC)-c1c(OC)c(OC)cc3ccnc(c13)C2=O	-57*	-3	-1	-2	2	-10
CSCc1c(C(=O)OCC(=O)NC2CCCCC2)oc2ccccc12	/	2	-1	3	7	-4
COc1ccc(NS(=O)(=O)c2cc(NC(=O)CCc3ccc(OC)c(OC)c3)ccc2N2CCOCC2)cc1	/	0	/	-5	-4	/
Cc1ncsc1CCOC(=O)C12CC3CC(CC(C3)C1)C2	-2	0	5	2	16*	108
Cc1n[nH]c(C)c1CCNC(=O)C1CCC(=O)N(Cc2ccccc2F)C1 (centres undefined)	-1	0	-10	19	0	142
CCC(=O)Nc1cc(C)c(NC(=O)CCc2ccccc2)cn1	-26*	-6	-42	-4	-4	4
